Measured values published in PubChem BioAssay AID488838 (National Center for Advancing Translational Sciences (NCATS), 2010).
Results filed as inconclusive are left out. Entries that show only a call come without a potency. The source made the active and inactive calls. Calls come from the whole dose curve; as a rule, active = well fitted inhibition curve with a large enough effect; inconclusive = small, poorly fitted or top-dose-only effect; inactive = flat fitted curve, though single readings scatter.

Biological target: Luciferin 4-monooxygenase (Photinus pyralis) (UniProt P08659)
Test: Counterscreen Assay for Enhancers of SMN2 Splice Variant Expression: Interaction with Luciferase Reporter for Further Probe SAR
Conditions: purified firefly luciferase, luminescence, 5 min; series mostly up to 57.5 µM
Source text: NIH Chemical Genomics Center [NCGC] NIH Molecular Libraries Probe Production centers Network [MLPCN] MLPCN Grant: R03 MH084179-01 Assay Submitter (PI): Elliot Androphy NCGC Assay Overview: Spinal muscular atrophy (SMA) is caused by insufficient levels of the survival motor neuron protein SMN. The SMN locus on chromosome 5q13 contains two inverted copies of SMN called SMN1 and SMN2 which are 99% identical at the amino acid level. SMN1 is a fully functional protein and SMN2 skips exon 7 90% of the time. Skipping of exon 7 produces non-functional protein product. 10% of the SMN2 protein includes exon 7 and is fully functional. In the SMA disease state, mutations in the SMN1 locus are the cause of the disease state. Because only 10% of SMN2 is of the fully functional form, it is not sufficient to overcome the deficiency produced by the loss of the SMN1 product. A therapy that either increases the amount of SMN2 product made increases the inclusion of exon 7 has been proposed for the treatment of SMA. We have designed an assay to identify small molecules that can increase the amount of functional SMN2 product by appending a luciferase reporter gene after the native SMN2 gene, such that inclusion of exon 7 in the expressed product places the luciferase sequence in frame, thus generating functional luciferase enzyme. One potential source of false positives in the primary screening assay is stabilization of the reporter luciferase via direct binding. This assay attempts to identify such compounds by screening directly for luciferase activity in the absence of the cellular system.
NCGC Assay Protocol Summary: The primary screen utilizes a luciferase reporter gene assay, combining the promoter and splicing based cassettes in tandem with the major portion of the native SMN1 cDNA, and then transfected into HEK293 cells. Compounds that modulate luciferase signal presumably modulate expression of […]. In this assay, we utilize purified firefly luciferase in lieu of a cellular reporter to identify compounds interacting directly with luciferase in the primary screen. Sequence, Parameter, Value, Description (1) Reagent, 2.5 uL, Enzyme in buffer (note A) (2) Compound, 23 nL, From stock solutions (3) Time, 5 minutes, Room temp (4) Reagent#2.5 ul, Luciferase detection reagent (note B) (5) Detector, 1 sec integrate, Luminescent read on Viewlux (note C) Sigma enzyme (1 mg) considered to be MW 61,000 diluted in 357 ul assay buffer to 50 uM stock. A - Enzyme and buffer consists of 50 mM Tris-acetate pH 7.6, 10 mM Mg acetate 0.05% BSA, 0.01% Tween and 5 nM firefly luciferase B - Detection reagent = britelite plus diluted 1:10 in PBS C - Viewlux settings were 1 second integration medium sensitivity Keywords: Spinal muscular atrophy, SMA, SMN2, high throughput screening, MLSMR, MLPCN, NIH Roadmap, qHTS and NCGC

Luciferin 4-monooxygenase (Photinus pyralis), sequence (P08659 whole entry, looked up, canonical isoform): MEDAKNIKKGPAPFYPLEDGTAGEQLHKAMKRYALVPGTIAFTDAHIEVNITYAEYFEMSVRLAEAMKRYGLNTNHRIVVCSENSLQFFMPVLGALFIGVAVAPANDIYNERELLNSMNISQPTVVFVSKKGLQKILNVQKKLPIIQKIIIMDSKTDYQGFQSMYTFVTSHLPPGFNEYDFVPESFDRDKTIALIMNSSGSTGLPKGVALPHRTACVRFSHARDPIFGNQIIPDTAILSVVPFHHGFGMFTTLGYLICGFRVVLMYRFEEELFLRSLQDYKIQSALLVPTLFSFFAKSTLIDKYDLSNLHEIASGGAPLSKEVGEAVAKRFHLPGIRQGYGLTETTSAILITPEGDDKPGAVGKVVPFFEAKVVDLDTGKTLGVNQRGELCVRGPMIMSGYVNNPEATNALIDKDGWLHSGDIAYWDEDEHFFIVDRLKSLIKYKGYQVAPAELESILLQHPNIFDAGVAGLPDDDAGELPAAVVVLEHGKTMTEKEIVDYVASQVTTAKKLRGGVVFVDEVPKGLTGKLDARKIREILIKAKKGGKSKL

Row | Structure (SMILES) | Potency
1 | NC(=O)C1CCN(c2nc(-c3ccc4c(c3)OCCCO4)cs2)CC1 | 0.897 µM (active)
2 | NC(=O)C1CCN(c2nc(-c3ccc4c(c3)OCO4)cs2)CC1 | 28.4 µM (active)
3 | Cc1cnc(N2CCC(C(N)=O)CC2)nc1-c1cccc(N(C)C)c1 | inactive
4 | NC(=O)C1CCN(c2ncc(Br)s2)CC1 | inactive
5 | O=C(c1ccccc1)N1CCN(c2nc(-c3ccc(Br)cc3)cs2)CC1 | inactive
6 | NC(=O)C1CCN(c2ncc(-c3ccc(Br)cc3)s2)CC1 | 4.01 µM (active)
7 | CS(=O)(=O)N1CCN(c2nc(-c3ccc(Br)cc3)cs2)CC1 | inactive
8 | O=C(O)C1CCN(c2nc(-c3ccc(Br)cc3)cs2)CC1 | 1.42 µM (active)
9 | COc1cccc(-c2csc(N3CCC(C(N)=O)CC3)n2)c1 | 25.3 µM (active)
10 | CCOc1ccc(-c2csc(N3CCC(C(N)=O)CC3)n2)cc1 | inactive
11 | CN(C)c1cccc(-c2nccc(N3CCC(C(N)=O)CC3)n2)c1 | inactive
12 | NC(=O)C1CCN(c2nnc(-c3ccc4c(c3)OCCCO4)s2)CC1 | 3.57 µM (active)
13 | CS(=O)(=O)c1ccc(-c2csc(N3CCC(C(N)=O)CC3)n2)cc1 | inactive
14 | c1c[nH]c(C2CCN(c3ncc(-c4ccc5c(c4)OCCCO5)s3)CC2)n1 | 10.1 µM (active)
15 | NC1CCN(c2nc(-c3ccc(Br)cc3)cs2)CC1 | 2.01 µM (active)
16 | Nc1nc(N)c2c(OCC3CCN(Cc4ccccc4F)CC3)cccc2n1 | inactive
17 | NC(=O)C1CCN(c2nc(-c3cccc(C(F)(F)F)c3)cs2)CC1 | inactive
18 | CN(C)c1cccc(-c2cc(N3CCC(C(N)=O)CC3)ncn2)c1 | inactive
19 | NC(=O)C1CCN(c2nc(-c3ccccc3Cl)cs2)CC1 | inactive
20 | CCOC(=O)C1CCN(c2nc(-c3ccc(Br)cc3)cs2)CC1 | inactive
21 | N#Cc1ccc(-c2csc(N3CCC(C(N)=O)CC3)n2)cc1 | inactive
22 | NC(=O)C1CCN(c2ncc(-c3ccc4c(c3)OCCO4)s2)CC1 | 5.05 µM (active)
